Records with an inconclusive call do not appear. The source made the active and inactive calls.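 The calls were made as follows: active = cell viability at or below a set limit in both duplicate runs, the limit being the all-compound median minus 4 SD (cut at about 23% in these data, passing the limit was not always enough); inconclusive = no clear call, values can overlap the other calls; inactive = the rest.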
Experiment: viability of HCT116 without oncogenic beta-catenin – human colon tumor cells, pilot screen (AID 823);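 also: 0% = wells killed by 20 µM Hyamine and 100% = untreated DMSO cell wells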
Details: HCT116 beta-catenin knockout viability, CellTiter-Glo, 60 h; at 10 µM; hits give low values

Structure (SMILES) | viability
CC1(C(=O)NCc2cccnc2)CCC(=O)N1Cc1cccs1 (stereo not given) | 108% (inactive)
C=CCOC(=O)C1=C(C)NC(C)=C(C(=O)OCC=C)C1c1ccc(O)cc1 | 78.1% (inactive)
C=CCNC(=O)c1ccc(C)cc1Cl | 95.5% (inactive)
c1cncc(-c2noc(-c3ccco3)n2)c1 | 96.7% (inactive)
O=C(O)C1C2C=CC(C2)C1C(=O)NCCc1cccc(Cl)c1 (stereo not given) | 104% (inactive)
O=C1c2oc3ccc(F)cc3c(=O)c2C(c2cccc(O)c2)N1CCCN1CCOCC1 (stereo not given) | 99% (inactive)
COc1cc(Nc2cc(C)nc3nc(C)nn23)cc(OC)c1OC | 95.7% (inactive)
CNC(=O)c1ccsc1NC(=O)c1ccc(Cl)s1 | 103% (inactive)
C=CCSC1=C(C#N)C(c2ccc(OCC)cc2)CC(=O)N1 (stereo not given) | 94.5% (inactive)
O=C(NC1CCCCCC1)C1CCN(S(=O)(=O)c2cccc3cccnc23)CC1 | 99.5% (inactive)
CC(C)NC(=O)CCCc1ccccc1 | 92.1% (inactive)
Cc1nc2ccc(NC(=O)c3ccc(S(=O)(=O)N4CCOCC4)cc3)cc2s1 | 95.3% (inactive)
Cc1cc(Nc2cc(C)on2)n2ncnc2n1 | 106% (inactive)
O=C1C2CCCN2C(c2ccc(Br)cc2)N1c1ccc(F)cc1 (stereo not given) | 94.2% (inactive)
Cc1cc(NC(=O)CSc2nnc(C)c(=O)[nH]2)no1 | 112% (inactive)
CCOC(=O)C(C)Sc1nnc(Cc2cc(=O)[nH]c(=O)[nH]2)n1-c1ccc(OCC)cc1 (stereo not given) | 109% (inactive)
CCOc1ccc(N(CC(=O)O)S(=O)(=O)c2ccc(OC)c(OC)c2)cc1 | 95.5% (inactive)
O=C(CSc1nnnn1-c1cccc2c1CCCC2)N1CCOCC1 | 95.4% (inactive)
CS(=O)(=O)N1CCN(c2nc(-c3ccc(F)cc3)cs2)CC1 | 90.9% (inactive)
CN1CCN(c2ccccc2NC(=O)C(Cc2ccccc2)n2cccc2)CC1 (stereo not given) | 55.6% (inactive)

Structure (SMILES) | viability
O=C(Nc1cccnc1)c1ccccc1F | 103% (inactive)
COc1ccccc1NC(=O)CSc1nnc(-c2ccccn2)n1Cc1ccco1 | 101% (inactive)
Cc1cccn2cc(CCNC(=O)c3ccc(Br)o3)nc12 | 99% (inactive)
Cc1ccccc1-n1nc(-c2ccc(N)cc2)cc1N | 101% (inactive)
COc1ccc(-c2noc(Cc3ccccc3OC)n2)cc1 | 94% (inactive)
COc1cccc(C(c2sc3ncnn3c2O)N2CC(C)OC(C)C2)c1 (stereo not given) | 99.1% (inactive)
C=CCn1c(O)c(C2=c3ccccc3=NC2=O)s/c1=N/c1nccs1 | 42.1% (inactive)
O=C(O)C1CCCCC1C(=O)NCc1cn2ccccc2n1 (stereo not given) | 110% (inactive)
Cn1c(C(=O)N2CCN(C(=O)c3ccco3)CC2)cc2c(=O)n(C)c3ccccc3c21 | 92.9% (inactive)
CCOc1ccc2[nH]cc(S(=O)(=O)c3ccc(F)cc3)c(=O)c2c1 | 78.7% (inactive)
Cc1ccc(C)c(C(=O)CSc2n[nH]c(C)n2)c1 | 102% (inactive)
Cc1cccc(Cn2c(N3CCCCC3C)nc3c2c(=O)[nH]c(=O)n3C)c1 (stereo not given) | 89.3% (inactive)
Cc1nnc(SCC(=O)N2CCOCC2)n1C | 106% (inactive)
N#CC1=C(N)Oc2n[nH]c(-c3ccccc3)c2C1c1cccc(OC(=O)N2CCOCC2)c1 (stereo not given) | 97.6% (inactive)
CCOc1cc(-c2nc(-c3ccncc3)no2)cc(OCC)c1OCC | 60.1% (inactive)
CC(=O)Nc1nnc(C)s1 | 103% (inactive)
CSC1=NCCN1C(=O)c1ccc(S(=O)(=O)N2CCOCC2)cc1 | 102% (inactive)
CCCC(NS(=O)(=O)c1ccc(OC)cc1)C(=O)O (stereo not given) | 90.1% (inactive)
CCOC(=O)Cn1c(=O)oc2cc(S(=O)(=O)Nc3ccc(F)cc3)ccc21 | 96.7% (inactive)
CNC(=O)c1c(NC(=O)c2nc3ccccc3s2)sc2c1CCC2 | 67.5% (inactive)
